High-throughput results: PubChem, National Center for Advancing Translational Sciences (NCATS)
IL-2 act: qHTS of IL-2 Activators; IL-2 activation reporter assay, cell-based qHTS; stimulated with anti-CD3/CD4/CD28 beads; in transgenic mouse T cells; activation, % (series mostly up to about 46 µM); 360,000 compounds, 0.065% hits; AID 652025, 2013; in the data active means activation above about 50%; inconclusive means mostly about 30% to 49%; further: 0% is about no effect
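First, unstimulated transgenic mouse T cells were exposed to compound for 60 min. Next, anti-CD3/anti-CD4-coated beads with anti-CD28 were added. Finally, after 18 h at 37 degrees C, EGFP and DsRed were imaged.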
BRCA1 expr act: qHTS Assay to Identify Small Molecule Activators of BRCA1 Expression; MCF7-BRCA1-FFLuc reporter, luminescence, 48 h; response scale: scaled: vehicle 0%, 10 µM genistein 100%; Potency, µM (series often up to 46.1 µM), for inactives: top-dose activation, usual class: activators; 380,000 compounds, 1.1% hits; further: potency means the concentration at half of the fitted maximal effect; nearly all actives have a fitted effect of over 80% in size
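Using MCF7 cells harboring a BRCA1 firefly luciferase reporter, plated 2 h before compound pinning, the screen measured luminescence after 48 h incubation. Responses were normalized to DMSO and 10 microM genistein, then fitted for concentration-effect.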
Nrf2 ARE act: qHTS of Nrf2 Activators; AREc32 ARE-luciferase reporter (MCF7-derived line), luminescence, 24 h; Potency, µM (series often up to 46.1 µM), without a hit: at the highest dose activation, actives largely listed as activators; 410,000 compounds, 0.31% hits; further: potency means the concentration at half of the fitted maximal effect; % of control where 0% means no effect; nearly all actives have a fitted effect of over 65% in size
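Quantitative high-throughput format: AREc32 reporter cells, 1000 per well, received compound by pin transfer and were incubated 24 hr at 37 deg C, 5% CO2, before Steady-Glo luminescence detection.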
ELG1 repair inh: qHTS screen for small molecules that inhibit ELG1-dependent DNA repair in human embryonic kidney (HEK293T) cells expressing luciferase-tagged ELG1 | HEK293T ELG1-luciferase reporter, luminescence, 16 h; DNA damage induced by 5-fluorouridine | Potency, µM (titrated, usually from 46.1 µM), for inactives: top-dose activity change, negative = inhibition, usual class: inhibitors | 330,000 compounds, 2.3% hits | AID 504467, 2011; further: potency means the concentration at half of the fitted maximal effect; on the % scale 0 is the no-effect control and ±100 the full control effect; nearly all actives have a fitted effect of over 55% in size
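Step one: seed 2,000 cells per well. Step two: pin-transfer compound or DMSO alongside 5-fluorouridine. Step three: incubate 16 hr, 37 °C, 5% CO2. Step four: add ONE-Glo, wait 30 min, read luminescence.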
* = called active by the depositor; ? = inconclusive; . = no result shown; [ ] = another dose, or the depositor's remark. Only some compounds are listed: those with a hit (about 3.1% of all), similar ones and a draw of the others. Unless noted, the call rests on the fitted dose curve; in most records, active means well fitted curve in the direction sought with a large enough effect; inconclusive means small, poorly fitted or top-dose-only effect, or another doubt; inactive means no such curve, though single readings can be large; an effect the other way counts as inactive or inconclusive.

SMILES	IL-2 act	BRCA1 expr act	Nrf2 ARE act	ELG1 repair inh
CCc1nn(-c2ccccc2)c2c1-c1cc(OC)c(OC)cc1C1(N2)C(=O)Nc2ccccc21 (configuration not stated)	-4	-61%	3%	21µM*
COc1ccc(N2CCN(Cc3nc(N)nc(Nc4ccc(C)c(Cl)c4)n3)CC2)cc1	-3	-53%	6%	13µM*
Nc1c(C(=O)Nc2ccc3c(c2)OCCO3)nnn1Cc1ccc(F)cc1	0	8.9µM*	2%	?
Cc1ccc(S(=O)(=O)Nc2nc3ccccc3nc2NCc2ccco2)cc1	-1	-29%	22µM*	?
CCOC(=O)Cc1csc(NC(=O)COc2ccc(N(C)S(=O)(=O)c3ccc(C)cc3)cc2)n1	-3	-2%	1%	18µM*
COc1cc(OC)cc(-c2cc3nc(C)c(CCC(=O)NCc4ccc(Cl)cc4)c(C)n3n2)c1	.	-29%	-4%	.
CCc1ccc(NC(=S)NC(=O)CC(C)C)cc1	0	6.3µM*	2%	?
Nc1cc(N)nc(SCc2ccccc2Cl)n1	0	23%	2%	.
CCN(CC)S(=O)(=O)c1ccc(NC(=O)[C@H](CSCc2ccccc2)N2Cc3ccccc3C2=O)cc1	.	-33%	-1%	.
Cc1cc(-c2ccco2)c(C#N)c2nc3ccccc3n12	1	2.8µM*	?	9%
COc1cccc(Cc2nc3ccccc3nc2SCC(=O)NCc2ccc(C)cc2)c1	.	.	0%	.
CCN(CC)S(=O)(=O)c1cccc(-c2nnc(SCC(N)=O)n2C)c1	-3	-3%	-1%	6%
COc1ccc2cc(CCNC(=O)c3ccco3)c(=O)[nH]c2c1	2	102%	0%	?
Cc1ccccc1CN1CCc2c(OCC(=O)N3CCCc4ccccc43)cccc2C1=O	-1	-80%	0%	?
COc1ccc(CC(=O)Nc2c(C(=O)Nc3ccccc3F)oc3ccccc23)cc1	.	2%	0%	.
Cc1ccc(CSc2ncnc3c2cnn3-c2ccc(C)cc2)cc1	-2	4.5µM*	2%	?
O=C(NCCN1CCOCC1)c1ccc(/C=C2\Sc3ccccc3N(Cc3ccccc3F)C2=O)cc1	0	-38%	3%	21µM*
COc1cc(CN2CCN(C(=O)c3ccc(-c4ccccc4)cc3)CC2)cc(OC)c1OC	-3	0%	1%	?
COC(=O)c1cc2c(-c3ccccc3)cc3ccccn3c-2c1C(=O)OC	0	-15%	1%	23µM*
COc1ccc(CN(C(=O)/C=C/C(=O)c2ccc(OC)cc2O)C(C(=O)NC2CCCCC2)c2ccncc2)cc1 (configuration not stated)	-4	-57%	10%	16µM*
O=C1C(Cl)=C(N2CCN(c3ccccc3[N+](=O)[O-])CC2)C(=O)c2ccccc21	-4	-108%	7.9µM*	?
Cc1ccc(NC(=O)Cn2nnc3ccccc32)cc1	0	8.9µM*	1%	?
COc1ccc2[nH]c3c(NCc4ccco4)ncnc3c2c1	2	4%	3.2µM*	?
COc1cc(/C=C/C(=O)OCC(=O)Nc2ccc(NC(C)=O)cc2)cc(S(=O)(=O)N2CCc3ccccc32)c1OC	-2	-49%	?	21µM*
COc1ccccc1Cn1c(=S)[nH]c2cc(C(=O)N3CCCC(C)C3)ccc2c1=O (configuration not stated)	-1	-50%	2%	.
SMILES	IL-2 act	BRCA1 expr act	Nrf2 ARE act	ELG1 repair inh
CCC(=O)N1CCc2cc(S(=O)(=O)NCCC(=O)Nc3cccc(SC)c3)ccc21	.	.	5%	.
Cc1ccc(-c2csc(=Nc3cccnc3)n2CCCN2CCCC2=O)cc1C	-3	-15%	5%	?
Cc1ccc(-n2c(=O)c3ccc(C(=O)NCc4ccccc4Cl)cc3n(Cc3cccc(F)c3)c2=O)cc1	.	17%	-1%	.
CCc1cc2c(=O)c(-c3ccc4c(c3)OCCO4)c(C)oc2cc1OS(C)(=O)=O	1	-71%	4%	23µM*
Cc1ccccc1NC(=O)c1ccc2[nH]c(C)c(C)c2c1	.	.	10%	.
CCCCCC(=O)N1C[C@@H](O)[C@H](n2cc(-c3ccc(F)cc3)nn2)C[C@@H]1c1ccccc1	-1	0%	6%	.
O=C1CSC(c2cn(-c3ccccc3)nc2-c2cc3ccccc3oc2=O)N1Cc1ccccc1 (configuration not stated)	-1	-78%	15%	21µM*
CSc1ccc(Cl)c(C(=O)N2CCOc3ccccc32)c1	-5	-13%	4%	9.2µM*
CC(=O)NS(=O)(=O)c1ccc(NC(=O)c2ccc3c(c2)NC(=O)CS3)cc1	0	-15%	0%	11%
COC(=O)c1cccnc1-n1c(=O)c2cccnc2n(CC(=O)Nc2cccc(C)c2)c1=O	.	.	0%	.
CCc1nnc(SCC(=O)Nc2cccc(C(F)(F)F)c2)c2cc3oc(C)cc3n12	.	.	4%	.
COc1ccc(NC(c2ccccc2)c2ccncc2)cc1 (configuration not stated)	-1	-27%	0%	26µM*
CCOC(=O)c1c(-c2ccc(C)o2)csc1NC(=S)NC(=O)c1ccccc1Br	-4	-90%	6%	?
O=C(CCl)N=c1sccn1Cc1ccccc1Cl	-5	-29%	?	?
O=C(CCc1ccccc1)Nc1ccccc1	2	13%	3%	18%
CCOc1cc(CN2CCN(c3cccc(C(F)(F)F)c3)CC2)ccc1OC	-2	-24%	3%	26µM*
COc1cccc(NC(=O)CN(C)C(=O)c2ccccc2Sc2ccccc2C#N)c1	2	15%	0%	?
CC1CCc2c(nc3sc4c(c3c2N)CCCC4)C1 (configuration not stated)	0	2.8µM*	1%	?
Cc1ccc2c(c1)nnn2C1CCN(CC(=O)Nc2ccccc2N2CCOCC2)CC1	-3	-50%	2%	?
COc1ccc(NC(=O)Nc2ccc3c(c2)CCC3)cc1	-2	2.5µM*	0%	?
CC(C)CCNC(=O)Nc1ccc2c(c1)N(Cc1ccccc1)C(=O)c1ccccc1S2	.	.	0%	.
COc1cccc(C(=O)NC(=S)Nc2ccc(N3CCCC3)cc2)c1	2	28%	6%	-21%
OCCN1CCN(C(c2ccccc2Cl)c2sc3nc(-c4ccco4)nn3c2O)CC1 (configuration not stated)	.	.	4%	.
Cc1nc(N2CCN(S(=O)(=O)c3ccccc3C#N)CC2)c2c(-c3cccs3)csc2n1	0	-34%	1%	18µM*
Cc1ccc2c(CN3CCN(S(=O)(=O)c4ccccc4C(F)(F)F)CC3)cc(=O)oc2c1C	-1	-30%	2%	16µM*
CC(=O)c1ccc(NC(=O)c2cc(Cl)sc2Cl)cc1	0	4µM*	?	?
Cc1ccc(NC(=O)C2CCCN(S(=O)(=O)c3ccc4c(c3)CCCC(=O)N4)C2)cc1N(C)C (configuration not stated)	.	-30%	0%	.
O=C(C1=C[C@@H](c2ccccc2)C[C@@H](OCCCCO)O1)N1CCN(Cc2ccc3c(c2)OCO3)CC1	0	0%	1%	-28%
